Experimental data: PubChem BioAssay AID1851 (National Center for Advancing Translational Sciences (NCATS), 2009)
Out of some 16,000 compounds screened, about 5,100 (32%) were called active. Inconclusive results (about 25%) are left out. The list shows a part of the results. Values without a mark were called inactive. Calls follow the shape of the dose curve; as a rule, active = well fitted curve in the direction sought with a large enough effect; inconclusive = small, poorly fitted or top-dose-only effect, or effect the other way; inactive = no such curve, though single readings can be large or run the other way.

Biological target: Cytochrome P450 3A4 (Homo sapiens) (UniProt P08684)
Assay: Cytochrome panel assay with activity outcomes
Conditions: recombinant CYP, pro-luciferin dealkylation, luminescence, p450-cyp3a4; series mostly up to 57.1 µM
% is scaled to controls: 0 for no effect and ±100 for the full control effect.

Sequence of Cytochrome P450 3A4 (Homo sapiens) (P08684 whole entry, looked up): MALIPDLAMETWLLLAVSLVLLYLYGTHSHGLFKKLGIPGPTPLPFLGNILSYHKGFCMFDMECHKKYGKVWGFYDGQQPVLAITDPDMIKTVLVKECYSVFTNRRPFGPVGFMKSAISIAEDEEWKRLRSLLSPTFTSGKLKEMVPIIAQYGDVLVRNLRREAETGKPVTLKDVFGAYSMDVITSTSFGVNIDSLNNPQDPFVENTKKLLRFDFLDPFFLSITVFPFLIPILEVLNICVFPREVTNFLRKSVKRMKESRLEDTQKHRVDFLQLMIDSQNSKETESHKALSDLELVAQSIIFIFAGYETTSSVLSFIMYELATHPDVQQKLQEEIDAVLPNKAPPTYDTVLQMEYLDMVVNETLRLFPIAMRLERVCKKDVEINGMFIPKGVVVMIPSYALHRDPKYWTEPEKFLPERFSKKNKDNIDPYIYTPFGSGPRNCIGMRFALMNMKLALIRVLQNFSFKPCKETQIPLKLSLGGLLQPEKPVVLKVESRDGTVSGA

SMILES	AC50	activity, negative = inhibition
Cc1ccc(C)n1C(Cc1ccccc1)C(=O)O (configuration not stated)	inactive	–
Cc1ccc(C(=O)C(OC(=O)COc2ccccc2C)c2ccccc2)cc1 (configuration not stated)	10 µM (active)	–
c1ccc(-c2nc(NCCCn3ccnc3)c3oc4ccccc4c3n2)cc1	1 µM (active)	–
CN(CCCNC(=O)c1ccc(/C=N/O)nc1)CCCN(C)Cc1ccccc1	inactive	–
COc1cc(CN2CCN(C(=O)CC(C)C)CC2)cc(OC)c1OC	inactive	–
Cc1ccc(C)c(Cn2c(C(=O)OC(C)C)cc3c2ccn3C)c1	7.94 µM (active)	–
Cc1ccc(C(=O)N/N=C/c2sc(=O)n(Cc3cccc(C(=O)O)c3)c2Cl)cc1	inactive	–
CCC/C=C(\CCC)C(NC(=O)Oc1ccc(F)cc1)c1ccc(C(=O)OC)cc1 (configuration not stated)	inactive	–
COc1ccc(N(CC(=O)Nc2cccc(C)c2)S(=O)(=O)c2c(C)n[nH]c2C)cc1	3.16 µM (active)	–
COc1ccc(N2CC(C(=O)Nc3cc(C)on3)CC2=O)cc1 (configuration not stated)	inactive	–
CN1c2ccccc2Oc2c(c(=O)n(C)c(=O)n2C)C1c1cccc([N+](=O)[O-])c1 (configuration not stated)	15.8 µM (active)	–
CCC(C(=O)c1ccccc1)N(C(=O)c1ccccc1Cl)N1C(=O)C2C3C=CC(C3)C2C1=O (configuration not stated)	0.891 µM (active)	–
NC(=O)OCC(COC(N)=O)c1ccccc1	inactive	–
Cc1cc(-c2ccc(Cl)cc2)oc(=O)c1NC(=O)c1ccccc1	inactive	–
CC(C)C[C@H](NC(=O)[C@@H](O)[C@@H](N)Cc1ccccc1)C(=O)O	inactive	–
CCCCc1n[nH]c2c1/C(=N/O)CC(c1ccccc1)C2 (configuration not stated)	12.6 µM (active)	–
COc1ccc2[nH]c3cc4c(=O)c5cc(OC)ccc5[nH]c4cc3c(=O)c2c1	–	-0.294% [at 11.4 µM]
Cc1cc2nnc(SCC(=O)OC(C)C)n2c2ccccc12	inactive	–
Cc1cc(C)c(C(N)=O)c(NC(=O)Nc2ccccc2)n1	inactive	–
O=C1Nc2ccc(F)cc2C12SCCS2	inactive	–
O=C(Nc1c2c(nn1-c1ccc(F)cc1)CS(=O)(=O)C2)C12CC3CC(CC(C3)C1)C2	8.91 µM (active)	–
Cc1oc(-c2ccccc2)cc1C(=O)Nc1ccc(N(C)C)cc1	17.8 µM (active)	–
CN(C)c1ncc2nc(-c3ccccc3)c(=O)n(C3CC3)c2n1	inactive	–
CCCCCCCCCCCCCCSCC(=O)O	inactive	–

SMILES	AC50	activity, negative = inhibition
O=C(N/N=C\c1cn(-c2ccccc2)nc1-c1ccccc1)c1ccc2c(c1)OCO2	1.58 µM (active)	–
Cc1oc(-c2cccs2)[n+]([O-])c1C	inactive	–
CC1=NCC[N@@+]1(CCc1ccccc1)Cc1ccccc1	–	-18.6% [at 11.4 µM]
O=C(Nc1cc(C(F)(F)F)ccc1-n1cncn1)c1ccc(Br)cc1	–	-10.9% [at 2.29 µM]
C=CC[C@@H]1C=C[C@H](ON=C(C)C)[C@H](CO)O1	–	-13.4% [at 11.4 µM]
CC(C)NC(=O)N1CC2(CCN(C(=O)c3ccco3)CC2)C1	inactive	–
CCNc1ncc2nc(C)c(=O)n(Cc3cccs3)c2n1	15.8 µM (active)	–
CN(C)CCNC(=O)Cn1nc(-c2ccc(Cl)cc2)ccc1=O	inactive	–
CNC(C)c1cc(OC)ccc1OC (configuration not stated)	inactive	–
N=C(N)N1CCc2ccccc2C1	inactive	–
Clc1ccc(Cl)c(OCc2cc(-c3ccccc3Cl)on2)c1	inactive	–
COc1ccc(NC(=O)N2CCC3(CC2)CCN(C(=O)c2cnccn2)CC3)cc1	inactive	–
COc1ccc(CNc2ccnc(-c3ccc(N(C)C)cc3)n2)c(OC)c1	12.6 µM (active)	–
O=C(CCCn1c(=S)[nH]c2cc3c(cc2c1=O)OCO3)N1CCN(c2ccccc2)CC1	0.447 µM (active)	–
O=C(CSc1nnc(CNc2ccc(F)cc2)o1)OC1CCCCC1	28.2 µM (active)	–
c1ccc2sc(SCCSc3nc4ccccc4s3)nc2c1	–	14.9% [at 11.4 µM]
C[C@@H](C(=O)Nc1ccc2ccccc2c1)[C@H]1C[C@]1(C)[C@H](NC(=O)OCc1ccccc1)c1ccccc1	2.51 µM (active)	–
COc1cccc(-c2ccc3ncnc(NCc4cccs4)c3c2)c1	7.94 µM (active)	–
C[n+]1cc(-c2ccccc2)n2c1CCCCC2	inactive	–
CCNc1ncc2nc(-c3ccccc3)c(=O)n(C3CC3)c2n1	inactive	–
COc1ccc(C2C(C(=O)N3CCN(C)CC3)c3ccccc3C(=O)N2C2CCCCC2)cc1 (configuration not stated)	5.01 µM (active)	–
CCCn1nc2cc(C(=O)NCCc3ccc(C)cc3)ccc2c1OCC	6.31 µM (active)	–
c1ccc2nc(-c3ccncc3)ccc2c1	2.82 µM (active)	–
